Test results taken from PubChem BioAssay.
Active and inactive are the calls of the source. Unless noted, the rule behind the calls is not given here.

How the values were obtained:
[1] = compounds binding Alexa647 anti-His antibody – biochemical, small-molecule microarray, 635 nm fluorescence, artefact control for SMM control protein annotation, primary screen (AID 1128); conditions: higher = more signal;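 note: score merges feature fluorescence with signal-to-noise for each printed compound spot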
[2] = system: Human papillomavirus type 1a E7 protein (residues 1-88); assay: HPV1a E7 small-molecule binders, primary screen, biochemical, small-molecule microarray, residues 1-88, 635 nm (AID 1129); conditions: small-molecule microarray binding, fluorescence 635 nm; higher = more signal
[3] = target: Focal adhesion kinase 1 (Homo sapiens) (UniProt Q05397); assay: PTK2 protein binding on printed compound slides – biochemical, small-molecule microarray, 635/667 nm fluorescence, BSA, DTT, primary screen (AID 1130); conditions: 635 nm fluorescence, higher = more signal;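 note: composite of spot emission at 667 nm and signal to noise over triplicate slides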
Chain of Focal adhesion kinase 1 (Homo sapiens) (Q05397 whole entry, looked up): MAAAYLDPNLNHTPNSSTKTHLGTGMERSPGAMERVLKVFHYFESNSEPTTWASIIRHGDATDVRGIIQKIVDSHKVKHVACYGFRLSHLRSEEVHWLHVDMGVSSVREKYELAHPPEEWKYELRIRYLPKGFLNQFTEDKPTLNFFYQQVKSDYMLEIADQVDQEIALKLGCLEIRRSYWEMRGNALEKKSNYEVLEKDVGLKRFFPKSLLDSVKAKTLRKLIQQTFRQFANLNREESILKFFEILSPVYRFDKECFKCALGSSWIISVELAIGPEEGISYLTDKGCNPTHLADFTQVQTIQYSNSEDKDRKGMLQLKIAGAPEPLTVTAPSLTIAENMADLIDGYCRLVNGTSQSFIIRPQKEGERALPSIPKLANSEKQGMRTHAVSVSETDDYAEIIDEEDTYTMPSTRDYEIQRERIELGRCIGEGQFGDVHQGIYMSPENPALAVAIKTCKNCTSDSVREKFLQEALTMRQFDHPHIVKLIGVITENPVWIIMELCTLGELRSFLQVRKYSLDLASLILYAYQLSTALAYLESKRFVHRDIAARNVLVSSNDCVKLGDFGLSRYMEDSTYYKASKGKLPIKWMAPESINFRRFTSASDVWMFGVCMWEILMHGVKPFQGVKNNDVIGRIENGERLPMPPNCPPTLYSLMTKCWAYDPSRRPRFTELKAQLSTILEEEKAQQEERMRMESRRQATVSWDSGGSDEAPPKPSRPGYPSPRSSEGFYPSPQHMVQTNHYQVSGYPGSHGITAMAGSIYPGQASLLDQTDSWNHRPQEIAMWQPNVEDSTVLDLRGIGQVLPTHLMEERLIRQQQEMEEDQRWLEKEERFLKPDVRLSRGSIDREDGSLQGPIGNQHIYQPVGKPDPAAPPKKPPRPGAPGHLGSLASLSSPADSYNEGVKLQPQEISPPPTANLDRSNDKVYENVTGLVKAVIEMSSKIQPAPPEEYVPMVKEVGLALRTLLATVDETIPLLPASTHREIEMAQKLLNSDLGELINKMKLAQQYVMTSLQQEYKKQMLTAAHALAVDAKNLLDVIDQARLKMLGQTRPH

[4] = system: Fibrinogen (Alexa647-labelled); assay: Alexa647-fibrinogen binding to printed small molecules – biochemical, small-molecule microarray, 635/667 nm fluorescence, artefact control for SMM control-protein annotation, profiling panel (AID 1131); conditions: fibrinogen-A647 binding fluorescence, higher = more signal;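 note: z-score merges 667 nm fluorescence with per-spot signal-to-noise over triplicate slides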
[5] = target: Follistatin (Homo sapiens) (UniProt P19883); assay: FST protein binding to printed compounds – biochemical, small-molecule microarray, 635/667 nm fluorescence, primary screen (AID 1132); conditions: 635 nm fluorescence, higher = more signal
Chain of Follistatin (Homo sapiens) (P19883 whole entry, looked up): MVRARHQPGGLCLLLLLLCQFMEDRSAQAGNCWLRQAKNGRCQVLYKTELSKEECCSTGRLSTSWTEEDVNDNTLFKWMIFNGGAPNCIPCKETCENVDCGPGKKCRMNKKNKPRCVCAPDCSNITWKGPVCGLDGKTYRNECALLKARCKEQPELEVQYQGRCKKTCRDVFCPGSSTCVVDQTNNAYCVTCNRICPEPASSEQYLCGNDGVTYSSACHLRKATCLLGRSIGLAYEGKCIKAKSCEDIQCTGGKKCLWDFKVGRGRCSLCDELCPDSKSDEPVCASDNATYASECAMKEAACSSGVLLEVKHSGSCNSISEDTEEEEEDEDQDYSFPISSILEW

[6] = target: Fibroblast growth factor 2 (Homo sapiens) (UniProt P09038); assay: basic fibroblast growth factor binding to printed compounds – biochemical, small-molecule microarray, 635/667 nm fluorescence, primary screen (AID 1133); conditions: FGF2, fluorescence 635/667, higher = more signal
Chain of Fibroblast growth factor 2 (Homo sapiens) (P09038 whole entry, looked up): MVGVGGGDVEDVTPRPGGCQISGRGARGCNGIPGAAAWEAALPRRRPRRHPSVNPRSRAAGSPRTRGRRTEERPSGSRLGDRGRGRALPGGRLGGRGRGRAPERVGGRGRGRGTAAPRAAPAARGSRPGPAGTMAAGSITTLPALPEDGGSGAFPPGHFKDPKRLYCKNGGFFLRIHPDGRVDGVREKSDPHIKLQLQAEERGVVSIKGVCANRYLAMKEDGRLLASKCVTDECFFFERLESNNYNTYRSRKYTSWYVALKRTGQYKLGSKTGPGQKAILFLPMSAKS

[7] = JC-1 mitochondrial potential readout, lung cancer cells – cell-based, A549, JC-1 fluorescence, basal, 24 h, 100 nL, profiling panel (AID 1138); conditions: higher = more signal;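 note: A549 lung adenocarcinoma cells under basal conditions with no added stimulus; test concentration not given here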
[8] = system: Lefty1; assay: Lefty1 protein binding to printed compounds – biochemical, small-molecule microarray, 635/667 nm fluorescence, primary screen (AID 1139); conditions: fluorescence 635/667, higher = more signal
[9] = system: wheat germ agglutinin (Triticum aestivum), Alexa647-labelled; assay: Alexa647-WGA lectin binding to printed small molecules – biochemical, small-molecule microarray, 635/667 nm fluorescence, artefact control for SMM control-protein annotation, profiling panel (AID 1140); conditions: WGA-A647 binding, 635 nm fluorescence, higher = more signal;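 note: score merges 667 nm feature emission with signal to noise over triplicate slides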
[10] = target: Luciferin 4-monooxygenase (Photinus pyralis) (UniProt P08659); assay: inhibition of purified Photinus pyralis luciferase – biochemical, luminescence, purified enzyme, 2006 set, primary screen (AID 1141); conditions: purified firefly luciferase, SteadyGlo luminescence, 30 min; higher = more signal, called active from +8 up or from −8 down;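 note: cell-free assay with purified firefly luciferase at 100 ng per well in PBS; test concentration not given here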
Chain of Luciferin 4-monooxygenase (Photinus pyralis) (P08659 whole entry, looked up): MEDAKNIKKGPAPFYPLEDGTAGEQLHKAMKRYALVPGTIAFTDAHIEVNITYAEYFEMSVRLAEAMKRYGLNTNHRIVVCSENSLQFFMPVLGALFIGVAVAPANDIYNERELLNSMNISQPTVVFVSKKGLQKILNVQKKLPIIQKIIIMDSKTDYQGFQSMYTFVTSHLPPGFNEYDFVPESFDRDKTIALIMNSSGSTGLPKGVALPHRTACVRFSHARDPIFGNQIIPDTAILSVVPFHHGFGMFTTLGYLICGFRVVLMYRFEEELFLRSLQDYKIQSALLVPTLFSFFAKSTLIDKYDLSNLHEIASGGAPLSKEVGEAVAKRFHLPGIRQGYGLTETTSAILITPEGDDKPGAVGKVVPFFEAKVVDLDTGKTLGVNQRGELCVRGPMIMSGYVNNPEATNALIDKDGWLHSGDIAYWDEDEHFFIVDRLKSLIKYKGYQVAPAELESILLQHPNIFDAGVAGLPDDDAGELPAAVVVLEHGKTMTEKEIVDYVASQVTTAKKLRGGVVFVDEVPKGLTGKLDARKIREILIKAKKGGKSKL

[11] = system: Wnt5a (protein binding on small-molecule microarray); assay: small molecules binding Wnt5a protein – biophysical, small-molecule microarray, 635/667 nm fluorescence, primary screen (AID 1142); conditions: 635 nm fluorescence, higher = more signal;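 note: fluorescence read at 667 nm with signal to noise per printed feature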
[12] = ATP-based viability of Huh7 replicon cells – cell-based, CellTiter-Glo luminescence, basal, 48 h, cytotoxicity control for HCV replication inhibitor project, primary screen (AID 1143); conditions: higher = more signal, called active from +8 up or from −8 down;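 note: Huh7 hepatoma cells carrying a hepatitis C replication reporter with no stimulus; test concentration not given here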
[13] = Pseudomonas biofilm growth suppression – PAO1 strain, BacTiter-Glo luminescence, LB-PBS, primary screen (AID 1144); conditions: P. aeruginosa PAO1 biofilm, 12 h, higher = more signal
[14] = basal CRE-LacZ reporter activity in PC12 – cell-based, unstimulated, primary screen (AID 1145); conditions: no forskolin, luminescence, 4.5 h, higher = more signal, called active from +8 up or from −8 down
[15] = forskolin-driven CRE-LacZ activity in PC12 – cell-based, CRE-LacZ reporter, forskolin-stimulated, primary screen (AID 1146); conditions: luminescence, 4.5 h, higher = more signal, called active from +8 up or from −8 down;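 note: PC12 cells with 6xCRE LacZ reporter stimulated by forskolin 10 µM; beta-galactosidase reporter signal reflecting CREB driven transcription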
[16] = target: Streptavidin (Streptomyces avidinii) (UniProt P22629); assay: compounds binding control protein streptavidin – biophysical, small-molecule microarray, 635/667 nm fluorescence, artefact control for SMM compound annotation, primary screen (AID 1147); conditions: higher = more signal;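 note: signal reflects streptavidin binding to arrayed compounds as a control protein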
Chain of Streptavidin (Streptomyces avidinii) (P22629 whole entry, looked up): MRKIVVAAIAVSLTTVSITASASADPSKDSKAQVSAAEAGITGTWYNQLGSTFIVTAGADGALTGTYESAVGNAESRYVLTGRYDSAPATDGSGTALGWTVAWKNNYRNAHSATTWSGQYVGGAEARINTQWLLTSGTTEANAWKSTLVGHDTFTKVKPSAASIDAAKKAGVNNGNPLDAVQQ

[17] = probe aInhba binding on compound microarray – biochemical, small-molecule microarray, 635/667 nm fluorescence, primary screen (AID 1148); conditions: higher = more signal;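 note: score merges 667nm spot fluorescence with signal-to-noise for antibody binding to printed compounds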
[18] = target: Torsin-1A (Homo sapiens) (UniProt O14656); assay: TOR1A wild-type binding on microarray – cell lysate, small-molecule microarray, lysate, 635/667 nm, primary screen (AID 1149); conditions: COS7 hTOR1A-WT lysate, 635 nm fluorescence, higher = more signal
Chain of Torsin-1A (Homo sapiens) (O14656 whole entry, looked up): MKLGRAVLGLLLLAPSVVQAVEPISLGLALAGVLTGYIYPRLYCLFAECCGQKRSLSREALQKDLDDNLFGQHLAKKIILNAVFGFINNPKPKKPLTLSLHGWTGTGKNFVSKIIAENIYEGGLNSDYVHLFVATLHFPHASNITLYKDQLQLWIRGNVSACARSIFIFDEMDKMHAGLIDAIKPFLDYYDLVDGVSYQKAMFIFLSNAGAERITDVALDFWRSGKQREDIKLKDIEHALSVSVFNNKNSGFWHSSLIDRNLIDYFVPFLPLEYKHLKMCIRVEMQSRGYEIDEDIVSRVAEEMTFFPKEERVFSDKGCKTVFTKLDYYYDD

[19] = target: Torsin-1A (Homo sapiens) (UniProt O14656); assay: torsin A mutant lysate binding on microarrays – cell lysate, small-molecule microarray, COS7 lysate, 635/667 nm fluorescence, primary screen (AID 1150); conditions: COS7 hTOR1A mutant lysate, 635 nm fluorescence, higher = more signal;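 note: score pools 667 nm emission and signal to noise measuring lysate protein binding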
[20] = system: Sonic hedgehog protein (Shh); assay: Sonic hedgehog microarray binding compounds – biochemical, small-molecule microarray, 635/667 nm fluorescence, primary screen (AID 1151); conditions: 635 nm fluorescence, higher = more signal;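 note: Shh protein binding to compounds spotted on small-molecule microarray slides; score combines spot fluorescence intensity with signal-to-noise across triplicate slides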

Row | SMILES | composite z-score [1] | composite z-score [2] | composite z-score [3] | composite z-score [4] | composite z-score [5] | composite z-score [6] | z-score [7] | composite z-score [8] | composite z-score [9] | z-score [10] | composite z-score [11] | z-score [12] | z-score [13] | z-score [14] | z-score [15] | composite z-score [16] | composite z-score [17] | composite z-score [18] | composite z-score [19] | composite z-score [20]
1 | C=CCNC(=O)[C@@H]1[C@H]2C(=O)O[C@H](c3ccccc3)[C@H](c3ccccc3)N2[C@H](c2ccccc2OCCO)[C@@]12C(=O)Nc1ccc(C#CCCO)cc12 | 0.169 | 0.723 | 0.415 | 0.862 | 1.43 | 1.62 | 0.861 | 1.32 | 0.5 | 0.467 (inactive) | 0.27 | -3.75 (inactive) | -1.2 (inactive) | -1.7 (inactive) | -1.17 (inactive) | -0.158 | 0.0111 | 0.188 | 0.527 | 2.03
2 | C=CCNC(=O)[C@@H]1[C@H]2C(=O)O[C@H](c3ccccc3)[C@H](c3ccccc3)N2[C@H](c2ccccc2OCCO)[C@@]12C(=O)Nc1ccc(C#CCC(C(=O)OC)C(=O)OC)cc12 | 1.03 | 1.2 | 0.978 | 0.0251 | 0.67 | 0.335 | -1.44 | -0.0767 | 0.551 | -0.238 (inactive) | 0.0142 | -6.3 (inactive) | 0.616 (inactive) | -0.191 (inactive) | -1.03 (inactive) | 0.0625 | 0.84 | 0.834 | 0.566 | 0.499
3 | COC(=O)[C@@]1(Cc2ccc(F)cc2)[C@H]2c3cc(C(=O)N4CCCC4)n(CCc4c[nH]c5ccccc45)c3C[C@H]2CN1C(=O)c1ccccc1 | 1.56 | 1.26 | 1.27 | 0.97 | 0.867 | 0.577 | 0.775 | -0.627 | 0.816 | 2.04 (inactive) | 0.407 | -3.01 (inactive) | 1.82 (inactive) | 0.587 (inactive) | 0.668 (inactive) | 1.91 | 0.668 | -0.0812 | 0.321 | -0.393
4 | O=C1O[C@@H](c2ccccc2)[C@@H](c2ccccc2)N2[C@@H](c3ccc(O)cc3)[C@]3(C(=O)Nc4ccc(C#CCCO)cc43)[C@@H](C(=O)N3CCN(c4ncccn4)CC3)[C@H]12 | 1.56 | 1.14 | 0.165 | 0.512 | 1.37 | 1.68 | -1.25 | 0.952 | 0.0869 | 0.764 (inactive) | 0.409 | -1.28 (inactive) | -0.622 (inactive) | -0.554 (inactive) | -0.572 (inactive) | -0.704 | 0.0214 | 0.591 | 0.967 | 2.21
5 | NC(=O)NCC#Cc1ccc2c(c1)[C@]1(C(=O)N2)[C@H](C(=O)N2CCN(c3ncccn3)CC2)[C@H]2C(=O)O[C@H](c3ccccc3)[C@H](c3ccccc3)N2[C@@H]1c1ccc(O)cc1 | 1.43 | 1.14 | 0.244 | 0.768 | 1.37 | 1.3 | -0.982 | 0.36 | 0.542 | -0.598 (inactive) | 0.364 | -0.0243 (inactive) | 0.407 (inactive) | -0.467 (inactive) | -0.43 (inactive) | 0.328 | -0.352 | 0.0312 | 0.377 | 0.905
6 | C=CCOC(=O)[C@@]1(Cc2ccccc2)C[C@H]2CO[C@H](c3ccc(OC)cc3)N2C1=O | 0.848 | 0.191 | 0.575 | 0.494 | 0.3 | 0.186 | 0.272 | 0.55 | 0.133 | -0.0402 (inactive) | -0.0728 | -1.08 (inactive) | 0.572 (inactive) | 2.72 (inactive) | 0.892 (inactive) | 0.911 | -0.0719 | 0.91 | 0.456 | 0.235
7 | C=CC[C@@]1(C(=O)NCCCOC)N=C(c2ccc(OCCCO)cc2)O[C@@H]1c1ccccc1N=[N+]=[N-] | 2.2 | 1.21 | 0.474 | 1.03 | 1.28 | 0.0912 | 1.3 | -0.115 | 0.736 | -3.67 (inactive) | 0.452 | -2.67 (inactive) | -1.75 (inactive) | -0.711 (inactive) | -0.66 (inactive) | 0.77 | 0.0713 | -0.668 | -0.112 | -0.388
8 | O=C1N(CCS(=O)(=O)c2ccccc2)c2ccccc2[C@H]2OC(c3ccc(OCCCO)cc3)=N[C@@]12Cc1ccccc1 | 2.15 | 0.936 | 0.548 | 0.587 | 1.54 | 1.75 | 1.08 | 0.476 | 0.943 | -8.53 (active) | 0.636 | -3.51 (inactive) | 0.582 (inactive) | 5.87 (inactive) | -1.86 (inactive) | 0.274 | 0.397 | 1.08 | 1.07 | 1.74
9 | COCCOC(=O)N1C(=O)[C@@]2(c3ccccc31)[C@H](C(=O)NC[C@H](O)c1ccccc1)[C@H]1C(=O)O[C@H](c3ccccc3)[C@H](c3ccccc3)N1[C@@H]2c1ccc(O)cc1 | 1.43 | 1.26 | 0.818 | 0.965 | 1.34 | 1.61 | -1.17 | 1.23 | 0.648 | 0.883 (inactive) | 0.852 | -1.98 (inactive) | -0.193 (inactive) | 0.155 (inactive) | 2.34 (inactive) | 1.09 | 0.106 | 0.877 | 0.383 | 1.74
